Data published in paper PMC7862700, “An all-to-all approach to the identification of sequence-specific readers for epigenetic DNA modifications on cytosine”.

What was measured:
Experiment in all cases: DAPPL (digital affinity profiling via proximity ligation, sequencing); 10 mM Tris-HCl pH 7.5, 50 mM NaCl, 1 mM DTT, 4% glycerol, room temperature, 30 min; GST-TFs on glutathione beads, 16-mer random dsDNA library, 0.1% formaldehyde crosslink after washing; high values mean tight binding
Conditions in all cases: protein: recombinant; tags: N-terminal GST; dsDNA, one strand shown
FEV = target: T1, FEV (Homo sapiens, UniProt Q99581 1-238)
T1 sequence: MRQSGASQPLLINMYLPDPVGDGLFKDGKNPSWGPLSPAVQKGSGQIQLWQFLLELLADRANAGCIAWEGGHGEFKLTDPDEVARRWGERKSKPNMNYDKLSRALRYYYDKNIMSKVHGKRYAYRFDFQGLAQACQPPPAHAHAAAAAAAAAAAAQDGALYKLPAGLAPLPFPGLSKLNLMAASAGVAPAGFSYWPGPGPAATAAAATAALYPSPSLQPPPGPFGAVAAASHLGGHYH
Outline: (§1)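 The binding signal reported is, for every hexamer, its read frequency for a factor over its read frequency for the tag-only sample. Reads came from pools of yeast-expressed, GST-fused human transcription factors on glutathione beads, barcoded with DNA and mixed with that sample, which were incubated with 200 nmole of a random double-stranded 16-mer DNA library in Tris/NaCl/DTT/glycerol buffer at room temperature for 30 min. After washing, the pools were crosslinked with 0.1% formaldehyde, proximity-ligated with BsaI/T4 ligase for 1 h at 37 °C, PCR-amplified and sequenced on an Illumina NextSeq500.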

ETV5 = ETV5 (Homo sapiens, UniProt P41161 1-510)
Outline: as §1

SPIC = target: T2, SPIC (Homo sapiens, UniProt Q8N5J4 1-248)
T2 sequence: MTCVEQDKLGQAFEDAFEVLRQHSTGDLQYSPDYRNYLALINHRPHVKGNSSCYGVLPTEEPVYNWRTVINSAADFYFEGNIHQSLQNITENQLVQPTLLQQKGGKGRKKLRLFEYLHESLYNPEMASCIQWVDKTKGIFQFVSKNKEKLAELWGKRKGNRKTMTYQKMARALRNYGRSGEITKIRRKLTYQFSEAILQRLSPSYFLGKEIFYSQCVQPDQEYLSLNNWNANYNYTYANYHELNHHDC
Outline: as §1

ELF4 = ELF4 (Homo sapiens, UniProt Q99607 1-663)
Outline: as §1

ELK4 = target: T3, ELK4 (Homo sapiens, UniProt P28324-2 1-405)
T3 sequence: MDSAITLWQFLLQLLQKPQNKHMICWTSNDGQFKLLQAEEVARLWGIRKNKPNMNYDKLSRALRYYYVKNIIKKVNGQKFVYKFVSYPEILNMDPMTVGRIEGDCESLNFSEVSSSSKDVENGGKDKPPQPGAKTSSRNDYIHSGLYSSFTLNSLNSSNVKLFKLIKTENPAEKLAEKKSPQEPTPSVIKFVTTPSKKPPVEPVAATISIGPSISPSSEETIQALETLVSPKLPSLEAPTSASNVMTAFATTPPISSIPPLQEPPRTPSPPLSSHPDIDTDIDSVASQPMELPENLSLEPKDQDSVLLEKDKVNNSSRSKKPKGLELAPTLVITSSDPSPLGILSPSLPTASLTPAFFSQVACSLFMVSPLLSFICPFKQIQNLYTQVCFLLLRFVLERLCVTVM
Outline: as §1

ETV2 = target: T4, ETV2 (Homo sapiens, UniProt O00321 1-342)
T4 sequence: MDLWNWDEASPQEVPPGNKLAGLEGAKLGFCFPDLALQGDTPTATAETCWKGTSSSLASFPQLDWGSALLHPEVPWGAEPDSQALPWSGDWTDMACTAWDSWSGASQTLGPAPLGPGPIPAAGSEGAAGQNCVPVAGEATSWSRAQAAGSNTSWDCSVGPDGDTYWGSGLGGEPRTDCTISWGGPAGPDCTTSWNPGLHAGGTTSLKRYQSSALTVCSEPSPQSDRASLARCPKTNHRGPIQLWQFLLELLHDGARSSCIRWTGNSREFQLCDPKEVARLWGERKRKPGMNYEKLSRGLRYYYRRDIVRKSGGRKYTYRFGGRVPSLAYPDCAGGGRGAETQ
Outline: as §1

ELF3 = target: T5, ELF3 (Homo sapiens, UniProt P78545 1-371)
T5 sequence: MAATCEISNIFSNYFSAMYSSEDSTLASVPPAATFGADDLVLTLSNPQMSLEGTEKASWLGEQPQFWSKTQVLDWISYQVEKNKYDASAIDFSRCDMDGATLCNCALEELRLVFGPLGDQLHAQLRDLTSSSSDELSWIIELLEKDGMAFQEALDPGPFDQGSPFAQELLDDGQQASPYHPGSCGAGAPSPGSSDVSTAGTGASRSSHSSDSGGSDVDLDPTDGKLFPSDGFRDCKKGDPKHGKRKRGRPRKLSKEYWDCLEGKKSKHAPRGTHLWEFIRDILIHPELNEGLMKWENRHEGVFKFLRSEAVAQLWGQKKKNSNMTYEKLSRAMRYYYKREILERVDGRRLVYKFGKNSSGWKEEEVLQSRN
Outline: as §1

ETV1 = ETV1 (Homo sapiens, UniProt P50549 1-477)
Outline: as §1

ERF = target: T6, ERF (Homo sapiens, UniProt P50548 1-548)
T6 sequence: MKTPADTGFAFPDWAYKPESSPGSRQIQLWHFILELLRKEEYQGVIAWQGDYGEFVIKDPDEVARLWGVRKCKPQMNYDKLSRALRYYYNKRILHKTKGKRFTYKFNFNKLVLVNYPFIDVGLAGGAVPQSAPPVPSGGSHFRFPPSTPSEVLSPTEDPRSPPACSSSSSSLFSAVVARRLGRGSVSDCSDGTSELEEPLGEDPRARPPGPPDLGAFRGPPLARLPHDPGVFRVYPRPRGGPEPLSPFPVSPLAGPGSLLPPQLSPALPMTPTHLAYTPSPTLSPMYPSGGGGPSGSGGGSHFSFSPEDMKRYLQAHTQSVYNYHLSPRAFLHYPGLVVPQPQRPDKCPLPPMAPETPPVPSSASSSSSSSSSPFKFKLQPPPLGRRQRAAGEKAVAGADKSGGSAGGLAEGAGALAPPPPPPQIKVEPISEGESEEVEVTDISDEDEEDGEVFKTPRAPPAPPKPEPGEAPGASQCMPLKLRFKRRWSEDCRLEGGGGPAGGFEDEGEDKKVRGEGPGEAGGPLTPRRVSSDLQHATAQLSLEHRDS
Outline: as §1

ETV3L = target: T7, ETV3L (Homo sapiens, UniProt Q6ZN32 1-361)
T7 sequence: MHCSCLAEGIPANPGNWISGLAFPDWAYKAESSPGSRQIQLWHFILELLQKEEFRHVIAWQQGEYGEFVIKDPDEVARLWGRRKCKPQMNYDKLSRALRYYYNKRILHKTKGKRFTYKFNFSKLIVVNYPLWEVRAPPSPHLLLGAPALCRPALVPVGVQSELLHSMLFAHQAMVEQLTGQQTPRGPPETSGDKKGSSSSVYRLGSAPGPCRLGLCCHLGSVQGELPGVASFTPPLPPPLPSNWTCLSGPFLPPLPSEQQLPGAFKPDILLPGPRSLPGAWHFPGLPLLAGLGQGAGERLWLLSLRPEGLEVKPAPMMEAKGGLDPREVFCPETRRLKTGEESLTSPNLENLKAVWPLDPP
Outline: as §1

ETS2 = target: T8, ETS2 (Homo sapiens, UniProt P15036 1-469)
T8 sequence: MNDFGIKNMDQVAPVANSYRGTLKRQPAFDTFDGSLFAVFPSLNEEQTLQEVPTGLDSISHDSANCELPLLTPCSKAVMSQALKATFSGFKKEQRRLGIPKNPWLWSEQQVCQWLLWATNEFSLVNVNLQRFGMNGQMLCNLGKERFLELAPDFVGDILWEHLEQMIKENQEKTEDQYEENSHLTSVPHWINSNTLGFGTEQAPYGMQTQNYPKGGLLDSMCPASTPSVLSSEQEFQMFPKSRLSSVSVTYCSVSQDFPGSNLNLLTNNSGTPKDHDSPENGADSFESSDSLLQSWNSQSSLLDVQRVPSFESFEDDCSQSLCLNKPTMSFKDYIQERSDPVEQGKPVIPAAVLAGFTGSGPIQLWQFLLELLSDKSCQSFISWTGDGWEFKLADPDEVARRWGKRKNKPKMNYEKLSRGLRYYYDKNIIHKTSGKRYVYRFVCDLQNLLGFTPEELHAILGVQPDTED
Outline: as §1

SPDEF = target: T9, SPDEF (Homo sapiens, UniProt O95238 1-335)
T9 sequence: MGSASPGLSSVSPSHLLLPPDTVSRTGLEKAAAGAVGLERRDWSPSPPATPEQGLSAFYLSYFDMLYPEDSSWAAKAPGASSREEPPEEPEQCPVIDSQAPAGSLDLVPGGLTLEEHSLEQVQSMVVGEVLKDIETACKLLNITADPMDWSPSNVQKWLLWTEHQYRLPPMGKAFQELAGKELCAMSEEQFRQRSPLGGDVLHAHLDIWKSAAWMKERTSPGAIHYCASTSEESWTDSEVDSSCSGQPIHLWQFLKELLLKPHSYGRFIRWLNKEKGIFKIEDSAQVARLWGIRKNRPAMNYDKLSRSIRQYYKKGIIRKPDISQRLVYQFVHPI
Outline: as §1

ETV7 = target: T10, ETV7 (Homo sapiens, UniProt Q9Y603 1-341)
T10 sequence: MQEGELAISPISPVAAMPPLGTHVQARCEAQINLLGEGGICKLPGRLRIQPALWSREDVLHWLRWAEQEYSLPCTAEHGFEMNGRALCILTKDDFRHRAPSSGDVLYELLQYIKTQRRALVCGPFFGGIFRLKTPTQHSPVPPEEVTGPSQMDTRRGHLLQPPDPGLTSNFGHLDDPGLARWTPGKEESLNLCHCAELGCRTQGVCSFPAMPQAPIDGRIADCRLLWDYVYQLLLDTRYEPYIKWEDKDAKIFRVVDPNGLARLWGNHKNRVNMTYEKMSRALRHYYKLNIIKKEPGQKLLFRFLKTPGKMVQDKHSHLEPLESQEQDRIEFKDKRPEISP
Outline: as §1

ELF5 = target: T11, ELF5 (Homo sapiens, UniProt Q9UKW6-2 1-255)
T11 sequence: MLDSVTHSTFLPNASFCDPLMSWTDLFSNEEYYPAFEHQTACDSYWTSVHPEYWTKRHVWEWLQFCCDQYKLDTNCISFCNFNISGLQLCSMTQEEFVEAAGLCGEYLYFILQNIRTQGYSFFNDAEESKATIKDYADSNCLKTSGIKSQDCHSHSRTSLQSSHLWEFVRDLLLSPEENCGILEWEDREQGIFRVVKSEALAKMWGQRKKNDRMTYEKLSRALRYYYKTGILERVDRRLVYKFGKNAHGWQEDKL
Outline: as §1

ETV3 = target: T12, ETV3 (Homo sapiens, UniProt P41162-2 1-143)
T12 sequence: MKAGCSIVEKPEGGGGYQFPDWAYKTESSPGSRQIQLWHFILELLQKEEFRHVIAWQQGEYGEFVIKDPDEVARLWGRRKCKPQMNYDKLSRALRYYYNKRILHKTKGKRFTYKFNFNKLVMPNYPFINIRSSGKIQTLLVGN
Outline: as §1

ETV6 = ETV6 (Homo sapiens, UniProt P41212 1-452)
Outline: as §1

Chain of ELF4 (Q99607 whole entry): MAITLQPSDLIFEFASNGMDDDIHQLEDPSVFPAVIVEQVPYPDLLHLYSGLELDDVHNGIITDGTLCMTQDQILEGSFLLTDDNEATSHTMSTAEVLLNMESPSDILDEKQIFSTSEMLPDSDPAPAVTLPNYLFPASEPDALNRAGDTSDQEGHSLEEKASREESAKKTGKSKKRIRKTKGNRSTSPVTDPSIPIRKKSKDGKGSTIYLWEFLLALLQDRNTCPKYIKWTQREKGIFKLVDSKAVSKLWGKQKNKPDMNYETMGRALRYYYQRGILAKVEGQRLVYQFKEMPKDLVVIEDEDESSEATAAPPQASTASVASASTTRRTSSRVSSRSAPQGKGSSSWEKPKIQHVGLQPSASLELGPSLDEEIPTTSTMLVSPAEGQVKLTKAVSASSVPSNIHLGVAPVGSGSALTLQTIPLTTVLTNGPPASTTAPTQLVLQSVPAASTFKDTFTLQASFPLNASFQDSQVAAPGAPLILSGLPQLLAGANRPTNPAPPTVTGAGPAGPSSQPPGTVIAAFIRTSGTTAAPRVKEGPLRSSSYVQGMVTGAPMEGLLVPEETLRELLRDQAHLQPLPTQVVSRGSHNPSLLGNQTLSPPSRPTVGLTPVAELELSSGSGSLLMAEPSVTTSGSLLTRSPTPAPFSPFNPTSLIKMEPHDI
Chain of ETV1 (P50549 whole entry): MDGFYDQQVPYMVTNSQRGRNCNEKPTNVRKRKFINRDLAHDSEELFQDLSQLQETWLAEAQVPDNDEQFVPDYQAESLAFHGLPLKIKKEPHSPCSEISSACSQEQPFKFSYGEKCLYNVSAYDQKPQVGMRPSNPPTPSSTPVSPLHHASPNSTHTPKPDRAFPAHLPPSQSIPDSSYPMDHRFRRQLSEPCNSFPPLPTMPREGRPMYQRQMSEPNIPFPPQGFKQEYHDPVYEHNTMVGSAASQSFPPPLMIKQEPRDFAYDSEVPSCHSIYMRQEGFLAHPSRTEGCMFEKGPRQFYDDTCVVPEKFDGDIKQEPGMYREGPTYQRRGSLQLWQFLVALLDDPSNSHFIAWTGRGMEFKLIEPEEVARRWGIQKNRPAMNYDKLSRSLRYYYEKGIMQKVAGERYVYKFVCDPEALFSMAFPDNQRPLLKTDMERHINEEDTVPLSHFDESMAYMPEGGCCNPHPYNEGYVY
Chain of ETV5 (P41161 whole entry): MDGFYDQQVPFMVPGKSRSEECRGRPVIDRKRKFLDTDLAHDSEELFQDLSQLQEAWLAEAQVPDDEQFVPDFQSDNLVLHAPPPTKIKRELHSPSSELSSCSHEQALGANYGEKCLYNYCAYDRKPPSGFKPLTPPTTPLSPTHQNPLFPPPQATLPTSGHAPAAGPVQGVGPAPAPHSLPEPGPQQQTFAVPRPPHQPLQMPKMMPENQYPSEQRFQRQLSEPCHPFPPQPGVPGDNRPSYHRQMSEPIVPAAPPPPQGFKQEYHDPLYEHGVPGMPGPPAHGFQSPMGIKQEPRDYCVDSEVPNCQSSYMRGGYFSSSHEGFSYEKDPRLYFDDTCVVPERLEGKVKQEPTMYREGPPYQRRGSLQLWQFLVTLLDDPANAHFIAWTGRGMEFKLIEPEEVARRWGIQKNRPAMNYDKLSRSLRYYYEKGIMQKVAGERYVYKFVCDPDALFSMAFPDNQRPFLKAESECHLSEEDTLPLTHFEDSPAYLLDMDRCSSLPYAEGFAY
Chain of ETV6 (P41212 whole entry): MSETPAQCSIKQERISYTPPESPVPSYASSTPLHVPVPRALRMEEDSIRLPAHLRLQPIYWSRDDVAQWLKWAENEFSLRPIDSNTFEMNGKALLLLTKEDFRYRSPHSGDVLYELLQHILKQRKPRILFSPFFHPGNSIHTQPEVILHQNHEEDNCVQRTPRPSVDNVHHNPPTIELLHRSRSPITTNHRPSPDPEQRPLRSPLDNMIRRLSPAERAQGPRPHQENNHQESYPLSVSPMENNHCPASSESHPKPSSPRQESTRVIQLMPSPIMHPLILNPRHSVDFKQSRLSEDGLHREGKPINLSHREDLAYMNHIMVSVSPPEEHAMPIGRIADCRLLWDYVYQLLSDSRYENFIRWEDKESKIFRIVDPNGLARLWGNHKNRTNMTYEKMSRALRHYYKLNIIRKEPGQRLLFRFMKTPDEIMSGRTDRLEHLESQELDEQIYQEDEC

**Q.** With GTCCTC as the sequence, how does the binding signal (FEV) read?
**A.** 1.12 fold enrichment (6-mer frequency, TF over GST control)

**Q.** And the binding signal (ETV5)?
**A.** 1.21 fold enrichment (6-mer frequency, TF over GST control)

**Q.** What about the binding signal (SPIC) of the same sequence?
**A.** 1.14 fold enrichment (6-mer frequency, TF over GST control)

**Q.** What about the binding signal (ELF4) of the same sequence?
**A.** 1.27 fold enrichment (6-mer frequency, TF over GST control)

**Q.** And the binding signal (ELK4)?
**A.** 1.34 fold enrichment (6-mer frequency, TF over GST control)

**Q.** And the binding signal (ETV2)?
**A.** 1.4 fold enrichment (6-mer frequency, TF over GST control)

**Q.** And the binding signal (ELF3)?
**A.** 1.16 fold enrichment (6-mer frequency, TF over GST control)

**Q.** And the binding signal (ETV1)?
**A.** 1.25 fold enrichment (6-mer frequency, TF over GST control)

**Q.** And the binding signal (ERF)?
**A.** 1.19 fold enrichment (6-mer frequency, TF over GST control)

**Q.** What about the binding signal (ETV3L) of the same sequence?
**A.** 1.22 fold enrichment (6-mer frequency, TF over GST control)

**Q.** What about the binding signal (ETS2) of the same sequence?
**A.** 1.14 fold enrichment (6-mer frequency, TF over GST control)

**Q.** And the binding signal (SPDEF)?
**A.** 1.19 fold enrichment (6-mer frequency, TF over GST control)

**Q.** And the binding signal (ETV7)?
**A.** 1.39 fold enrichment (6-mer frequency, TF over GST control)

**Q.** And the binding signal (ELF5)?
**A.** 1.32 fold enrichment (6-mer frequency, TF over GST control)

**Q.** And the binding signal (ETV3)?
**A.** 1.2 fold enrichment (6-mer frequency, TF over GST control)

**Q.** What about the binding signal (ETV6) of the same sequence?
**A.** 1.06 fold enrichment (6-mer frequency, TF over GST control)

**Q.** Which results are given for GCCGAC?
**A.** binding signal (FEV): 1.14 fold enrichment (6-mer frequency, TF over GST control); binding signal (ETV5): 1.02 fold enrichment (6-mer frequency, TF over GST control); binding signal (SPIC): 1.34 fold enrichment (6-mer frequency, TF over GST control); binding signal (ELF4): 1.08 fold enrichment (6-mer frequency, TF over GST control); binding signal (ELK4): 1.15 fold enrichment (6-mer frequency, TF over GST control); binding signal (ETV2): 1.15 fold enrichment (6-mer frequency, TF over GST control); binding signal (ELF3): 1 fold enrichment (6-mer frequency, TF over GST control); binding signal (ETV1): 1.04 fold enrichment (6-mer frequency, TF over GST control); binding signal (ERF): 1.2 fold enrichment (6-mer frequency, TF over GST control); binding signal (ETV3L): 1.29 fold enrichment (6-mer frequency, TF over GST control); binding signal (ETS2): 1.15 fold enrichment (6-mer frequency, TF over GST control); binding signal (SPDEF): 1.12 fold enrichment (6-mer frequency, TF over GST control); binding signal (ETV7): 1.12 fold enrichment (6-mer frequency, TF over GST control); binding signal (ELF5): 1.07 fold enrichment (6-mer frequency, TF over GST control); binding signal (ETV3): 1.23 fold enrichment (6-mer frequency, TF over GST control); binding signal (ETV6): 1.08 fold enrichment (6-mer frequency, TF over GST control)
